The values that follow come from PubChem BioAssay (NCATS).

Inconclusive results are not listed. Entries that show only a call come without a potency. A number with no mark means an inactive call. Activity calls are given as the source filed them. Calls come from the whole dose curve; as a rule, active = well fitted inhibition curve with a large enough effect; inconclusive = small, poorly fitted or top-dose-only effect; inactive = no such curve, though single readings can be large or run the other way. Where a SMILES comes first, the peptide text is derived from it. [ ]: non-standard residue; d: D form. Nle = CCCC[C@H](N)C(=O)O
Potency is the fitted concentration of half-maximal effect.

A short description of the assay: Primary qHTS for small molecule stabilizers of the endoplasmic reticulum resident proteome: Secreted ER Calcium Modulated Protein (SERCaMP) assay (AID 1508630). The note with it: SH-SY5Y GLuc-SERCaMP (Gaussia luciferase released on ER calcium loss) secretion, thapsigargin, luminescence; series mostly up to 38.4 µM. The gist of the method:
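The SH-SY5Y reporter protocol was run at 3 concentrations up to 38.3 uM (primary) or 11 concentrations (follow-up): 16 h compound, 100 nM thapsigargin for 4 h, then extracellular luciferase luminescence.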
A general note: In qHTS, concentration-response curves come from the screen itself.
Take `O=C(O)[C@@H]1CN[C@@H](C(=O)O)C1`: the Potency entry was “inactive”. With `CC(C)c1cnc(NC(=O)Cc2ccccc2)s1`, the Potency entry is “inactive”. Take `CCCCCCCC/C=C\CCCCCCCC(=O)OC[C@H](CO)OC(C)=O`: the activity change, negative = inhibition was -28% [at 3.88 µM].

For the molecule `CCCCCCCC/C=C\CCCCCCCCOC[C@H](COP(=O)([O-])OCC[N+](C)(C)C)OC(C)=O`, the activity change, negative = inhibition was -15.7% [at 3.88 µM]. Same read-out and setting: with `CCCCC/C=C\C\C=C/C=C/C=C/[C@@H](SC[C@H](NC(=O)CC[C@H](N)C(=O)O)C(=O)NCC(=O)O)[C@@H](O)CCCC(=O)O` the figure was -14.5% [at 0.478 µM]. As to `CC(C)n1nnc2cc(C(=O)O)ccc21`, the Potency result was “inactive”. In the case of `CNc1ncnc2c1ncn2[C@H]1C[C@H](O)[C@@H](CO)O1`, the Potency result is “inactive”. In the case of `CCCC[C@@H](C=O)NC(=O)[C@H](CC(C)C)NC(=O)[C@H](CC(C)C)NC(C)=O` (Ac-Leu-Leu-[Nle]-aldehyde), the Potency entry was “inactive”. In the case of `O=Nc1ccc(O)c2ncccc12`, the Potency result was “inactive”. On the same count and under the same terms, with `O=C(O)c1ccncc1` the entry was “inactive”; with `COC1C(O)C(CO)OC1n1cnc2c(NC3CCCCC3)ncnc21` (stereo not given), “inactive”.

Turning to `CC(C)[C@H]1c2ccc(F)cc2CC[C@@]1(CCN(C)CCCc1nc2ccccc2[nH]1)OC(=O)C1CC1`, the Potency entry was “inactive”. As for `Cc1ccc2c(c1)C(=O)C1(O)CCN(c3ccccc3)C1=N2` (stereo not given), the Potency result was “inactive”. As for `CCCCCCCC/C=C\CCCCCCCC(=O)OC[C@@H](O)COP(=O)(O)O`, the activity change, negative = inhibition was -10.9% [at 3.88 µM]. As for `CC(C)ON(CC(=O)NO)S(=O)(=O)c1ccc(-c2ccccc2)cc1`, the Potency entry was “inactive”. As to `NCCn1oc(=O)[nH]c1=O`, the Potency entry was “inactive”. For the molecule `CCCC1OC2CC3C4CCC5=CC(=O)C=CC5(C)C4C(O)CC3(C)C2(C(=O)CO)O1` (stereo not given), the Potency entry was “inactive”. Same read-out and setting: with `CC(C)n1cnc2c(NCc3ccccc3)nc(NCCO)nc21` the entry was “inactive”; with `NS(=O)(=O)c1nn2cc(-c3ccccc3)nc2s1`, “inactive”. Turning to `COc1ccc(C2CC(c3c(O)cc(C)oc3=O)=NCCS2)c(OC)c1` (stereo not given), the Potency entry is “inactive”. Take `Nc1nc2c(ncn2[C@@H]2O[C@H](COP(=O)(O)OP(=O)(O)O)[C@@H](O)[C@H]2O)c(=O)[nH]1`: the Potency result was “inactive”. `C[C@H](CCC(=O)NCCS(=O)(=O)O)C1CC[C@H]2C3CC[C@@H]4C[C@H](O)CC[C@]4(C)C3C[C@H](O)[C@]12C` (stereo not given in full): the Potency entry was “inactive”. Take `COc1ccc(CCCOC(Cn2ccnc2)c2ccc(OC)cc2)cc1` (stereo not given): the Potency result is “inactive”. As for `CC(=O)NC1C(OC2OC(CC(O)C3OC([N+]4=CCC(=O)NC4=O)C(O)C3O)C(O)C(O)C2NC(=O)/C=C/CCCCCCCCC(C)C)OC(CO)C(O)C1O` (stereo not given), the Potency was 1000 nM (active). Still for that read-out and setting: with `Cc1[nH]c(/C=C2/C(=O)Nc3ccc(S(=O)(=O)Cc4c(Cl)cccc4Cl)cc32)c(C)c1C(=O)N1CCCC1CN1CCCC1` (stereo not given) the entry was “inactive”; with `Cc1ccc(/C=C2/CNC/C(=C\c3ccc(C)cc3)C2=O)cc1`, “inactive”.

On to `CC[C@H](C)[C@H](NC(=O)[C@H](C)NC(=O)[C@H](CC(N)=O)NC(=O)[C@H](CCCCN)NC(=O)[C@H](Cc1ccccc1)NC(=O)[C@H](CC(C)C)NC(=O)[C@@H](NC(=O)[C@@H](NC(=O)[C@H](CC(C)C)NC(=O)[C@@H]1CCCN1C(=O)[C@@H](NC(=O)[C@H](CCC(N)=O)NC(=O)[C@H](CO)NC(=O)[C@H](CCCCN)NC(=O)[C@H](CCC(=O)O)NC(=O)[C@H](CO)NC(=O)[C@@H](NC(=O)[C@H](CCSC)NC(=O)[C@H](Cc1ccccc1)NC(=O)CNC(=O)CNC(=O)[C@@H](N)Cc1ccc(O)cc1)[C@@H](C)O)[C@@H](C)O)C(C)C)[C@@H](C)O)C(=O)N[C@H](C(=O)N[C@@H](CCCCN)C(=O)N[C@@H](CC(N)=O)C(=O)N[C@@H](C)C(=O)N[C@@H](Cc1ccc(O)cc1)C(=O)N[C@@H](CCCCN)C(=O)N[C@@H](CCCCN)C(=O)NCC(=O)N[C@@H](CCC(=O)O)C(=O)O)[C@@H](C)CC`, for which the activity change, negative = inhibition is -16.9% [at 3.88 µM]. Take `CN1C/C(=C/c2ccc(B(O)O)cc2)C(=O)/C(=C/c2ccc(B(O)O)cc2)C1`: the Potency entry was “inactive”. Same read-out and setting: next, `O=[N+]([O-])c1cc2nc(O)c(O)nc2cc1[N+](=O)[O-]`: “inactive”; `N[C@@]1(C(=O)O)CO[C@H]2[C@H](C(=O)O)[C@H]21`: “inactive”. Take `CCCCC(C)(O)C/C=C/[C@H]1[C@H](O)CC(=O)[C@@H]1CCCCCCC(=O)O` (stereo not given in full): the activity change, negative = inhibition is -15.4% [at 3.88 µM]. On the same count and under the same terms, next, `CCCCCCCCCCCCCCCC(=O)OCC(COP(=O)(O)O)OC(=O)CCCCCCCCCCCCCCC` (stereo not given): -28.1% [at 3.88 µM]. Turning to `N#CC(C#N)=C(N)/C(C#N)=C/c1ccc2[nH]ccc2c1`, the Potency result was “inactive”.

As to `CC[C@]1(O)C[C@@H]2CN(CCc3c([nH]c4ccccc34)[C@@](C(=O)OC)(c3cc4c(cc3OC)N(C)C3[C@]45CCN4CC=C[C@](CC)(C45)[C@@H](OC(C)=O)[C@]3(O)C(=O)OC)C2)C1` (stereo not given in full), the Potency result is “inactive”. In the case of `CCCCc1nc2ccn(CC(=O)N(C)C)c(=O)c2n1Cc1ccc(-c2ccccc2-c2nn[nH]n2)cc1`, the Potency result was “inactive”. Consider `CC(C)C[C@H](NC(=O)[C@H](CCCCN)NC(=O)[C@H](CCCNC(=N)N)NC(=O)[C@H](C)NC(=O)[C@H](CO)NC(=O)[C@H](CCCCN)NC(=O)[C@H](CCCNC(=N)N)NC(=O)[C@H](C)NC(=O)CNC(=O)[C@@H](NC(=O)[C@H](Cc1ccccc1)NC(=O)CNC(=O)CNC(=O)[C@@H](N)Cc1ccccc1)[C@H](C)O)C(=O)N[C@@H](C)C(=O)N[C@@H](CC(N)=O)C(=O)N[C@@H](CCC(N)=O)C(=O)O`, for which the activity change, negative = inhibition is 13.9% [at 3.88 µM]. Take `CC(C)[C@@H]1NC(=O)[C@H](Cc2ccccc2)NC(=O)[C@@H](CC(=O)O)NC(=O)CNC(=O)[C@H](CCCNC(=N)N)NC1=O`: the Potency entry is “inactive”. In the case of `CNCC(=O)NCC(=O)N[C@@H](Cc1ccccc1)C(=O)N[C@@H](CC(C)C)C(=O)O` (HELM PEPTIDE1{[Sar].G.F.L}$$$$V2.0), the activity change, negative = inhibition is -6.57% [at 3.88 µM].

Turning to `CCCCCCCCCC(=O)N[C@H](CN1CCOCC1)[C@H](O)c1ccccc1`, the activity change, negative = inhibition is 9.26% [at 3.88 µM]. As to `COc1oc(=O)c2cc(N)ccc2c1Cl`, the Potency entry is “inactive”.
